PubChem BioAssay (NCATS)
Values without a mark were called inactive. Results filed as inconclusive are left out. Active and inactive are the calls of the source. Unless noted, calls come from the whole dose curve; as a rule, active = well fitted curve in either direction with a large enough effect (not every such curve was filed as active); inconclusive = small, poorly fitted or top-dose-only effect, or another doubt; inactive = flat fitted curve, though single readings scatter.

Assays:
[1] = biological target: Lysosomal acid glucosylceramidase (Homo sapiens) (UniProt P04062); assay: Glucocerebrosidase-p2 (AID 348; in the data active = potency below about 10 µM; note: potency is the fitted concentration of half-maximal effect); conditions: purified GBA, blue fluorogenic substrate, 40 min
Sequence of Lysosomal acid glucosylceramidase (Homo sapiens) (P04062 whole entry, looked up): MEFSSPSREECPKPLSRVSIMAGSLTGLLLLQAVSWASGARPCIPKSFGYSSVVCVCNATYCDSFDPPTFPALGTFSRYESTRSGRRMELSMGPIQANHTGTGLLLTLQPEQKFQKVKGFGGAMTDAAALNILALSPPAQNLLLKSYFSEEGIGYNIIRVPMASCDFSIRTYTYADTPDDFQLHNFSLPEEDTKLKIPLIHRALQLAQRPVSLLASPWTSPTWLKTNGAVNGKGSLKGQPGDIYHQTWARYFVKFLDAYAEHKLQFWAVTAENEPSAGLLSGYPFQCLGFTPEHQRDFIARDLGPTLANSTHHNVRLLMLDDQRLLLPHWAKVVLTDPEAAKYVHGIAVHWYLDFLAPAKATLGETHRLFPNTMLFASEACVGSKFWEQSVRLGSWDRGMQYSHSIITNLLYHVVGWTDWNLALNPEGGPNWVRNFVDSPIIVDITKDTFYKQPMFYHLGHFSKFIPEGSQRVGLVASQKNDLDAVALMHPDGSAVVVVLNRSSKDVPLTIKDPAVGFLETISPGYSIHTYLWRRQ
In short: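 Compounds titrated from 0.6 nM upwards against 0.2 nM enzyme in pH 5.9 citric acid/KH2PO4, taurocholate, tween-20; blue fluorogenic substrate 80 uM, 40 min room temperature, stopped and read Ex 365/Em 440 for AC50.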

[2] = AP1 Signaling Pathway (AID 357); conditions: ME-180 AP-1-bla reporter, EGF-induced, beta-lactamase ratio, 5 h; at 7.69 µM (top of the series) unless noted;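 note: ME-180 reporter cells stimulated with EGF at its EC50 level; % is set by controls: 0 for no effect and ±100 for the full control effect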
In short: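 Modulation of EGF-driven AP-1 transcription was assessed with a beta-lactamase reporter in ME-180 cells. Compound and EC50 EGF were co-incubated 5 hours at 37 °C before 2.5-hour CCF4 loading at room temperature and dual-emission reading.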

[3] = biological target: Cytochrome P450 1A2 (Homo sapiens) (UniProt P05177); assay: p450-cyp1a2 (AID 410; calls by dose curve; note: potency is the fitted concentration of half-maximal effect); conditions: recombinant CYP1A2, luciferin-ME demethylation, luminescence; series mostly up to 57 µM
Sequence of Cytochrome P450 1A2 (Homo sapiens) (P05177 whole entry, looked up): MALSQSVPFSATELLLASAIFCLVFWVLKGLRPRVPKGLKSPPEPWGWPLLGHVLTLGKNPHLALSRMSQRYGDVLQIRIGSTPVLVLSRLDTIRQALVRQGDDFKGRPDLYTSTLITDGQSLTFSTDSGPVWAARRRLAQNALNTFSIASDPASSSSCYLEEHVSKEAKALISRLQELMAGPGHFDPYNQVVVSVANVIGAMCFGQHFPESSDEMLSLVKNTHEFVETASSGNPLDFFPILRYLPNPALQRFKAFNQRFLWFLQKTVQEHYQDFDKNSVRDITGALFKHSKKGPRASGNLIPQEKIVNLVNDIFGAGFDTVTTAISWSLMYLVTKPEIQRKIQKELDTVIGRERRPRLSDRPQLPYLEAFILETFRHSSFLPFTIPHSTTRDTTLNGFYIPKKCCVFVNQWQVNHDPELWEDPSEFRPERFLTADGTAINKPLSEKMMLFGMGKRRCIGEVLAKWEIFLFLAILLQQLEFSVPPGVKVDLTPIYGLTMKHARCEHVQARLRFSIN
In short: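 Luminescent readout of luciferin formed from Luciferin-ME by human CYP1A2; data normalized against complete inhibition by 57 uM furafylline. Enzyme 20nM, substrate 100uM at Km, 100mM KPO4 buffer, 60 min reaction at room temperature.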

[4] = NFAT Signaling Pathway (AID 444); conditions: Jurkat NFAT-bla M1, carbachol, beta-lactamase ratio, 5 h; at 7.69 µM (top of the series) unless noted;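 note: carbachol stimulus at about its EC50 of 1 µM final; % is set by controls: 0 for no effect and ±100 for the full control effect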
In short: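 Jurkat cells carrying an NFAT-driven β-lactamase reporter and co-transfected muscarinic M1 receptor were treated with compound plus carbachol (1 uM final, an EC50 level) for 5 h at 37 °C. CCF4 loading followed for 1 h at RT; 460/530 nm ratio gave %activity.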

[5] = Stat Signaling Pathway (AID 446); conditions: ME-180 SIE beta-lactamase reporter, IL-6 stimulated, 5 h; at 7.69 µM (top of the series) unless noted;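 note: ME-180 cervical cancer cells given 40 pM IL-6 alongside compound; SIE-controlled beta-lactamase reporter measured as 460/530 nm FRET emission ratio; % is set by controls: 0 for no effect and ±100 for the full control effect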
In short: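 IL-6/STAT signaling read in ME-180 cells via an SIE beta-lactamase reporter. Stimulus was 40 pM IL-6 (its AC50) for 5 hrs, so both activation and inhibition register.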

[6] = biological target: Glucocorticoid receptor (Homo sapiens) (UniProt P04150); assay: GR-GFP Redistribution (AID 450;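 active = compounds whose dose series gives a full or clear partial fitted curve of increased nuclear translocation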; note: potency is the fitted concentration of half-maximal effect); conditions: U2OS GR-GFP nuclear translocation, laser cytometry, 2 h
Sequence of Glucocorticoid receptor (Homo sapiens) (P04150 whole entry, looked up, the tested form may be a part): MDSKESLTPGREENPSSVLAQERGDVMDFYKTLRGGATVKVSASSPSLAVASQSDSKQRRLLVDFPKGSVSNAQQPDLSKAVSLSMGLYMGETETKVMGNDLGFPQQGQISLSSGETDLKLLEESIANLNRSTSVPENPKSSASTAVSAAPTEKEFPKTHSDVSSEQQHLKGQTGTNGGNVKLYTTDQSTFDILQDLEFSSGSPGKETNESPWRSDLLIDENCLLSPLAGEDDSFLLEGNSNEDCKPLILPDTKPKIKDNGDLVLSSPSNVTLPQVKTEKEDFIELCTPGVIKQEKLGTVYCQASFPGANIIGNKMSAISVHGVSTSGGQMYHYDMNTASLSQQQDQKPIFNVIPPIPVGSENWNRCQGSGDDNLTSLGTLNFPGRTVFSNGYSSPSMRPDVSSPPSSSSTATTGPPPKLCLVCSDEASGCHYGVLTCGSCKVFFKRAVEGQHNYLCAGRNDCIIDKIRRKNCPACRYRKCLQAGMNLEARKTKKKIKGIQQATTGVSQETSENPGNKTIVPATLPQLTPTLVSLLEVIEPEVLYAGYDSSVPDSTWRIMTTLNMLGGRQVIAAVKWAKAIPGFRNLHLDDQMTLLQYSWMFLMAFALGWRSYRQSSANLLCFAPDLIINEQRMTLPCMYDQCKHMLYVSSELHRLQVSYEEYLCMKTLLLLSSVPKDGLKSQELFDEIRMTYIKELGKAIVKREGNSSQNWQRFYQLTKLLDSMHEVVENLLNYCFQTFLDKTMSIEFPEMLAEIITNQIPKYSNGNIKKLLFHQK

[7] = biological target: Glucocorticoid receptor (Homo sapiens) (UniProt P04150); assay: GR-EFC Redistribution (AID 451; calls by dose curve; note: potency is the fitted concentration of half-maximal effect); conditions: CHO-K1 GR-EFC translocation, beta-gal luminescence, 2 h
In short: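 CHO-K1 cells stably expressing nuclear-localized β-gal enzyme acceptor and GR fused C-terminally to the enzyme donor fragment; ligand-driven nuclear translocation restores β-gal by complementation. Compounds titrated up to 46 uM final, 2 h at 37 °C; luminescence read.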

[8] = biological target: Mitogen-activated protein kinase 10 (Mus musculus) (UniProt Q61831); assay: JNK3 AlphaScreen Assay (AID 530); conditions: JNK3 lysate, c-Jun phosphorylation; series mostly up to 57.1 µM;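 note: kinase came from lysate of stimulated human HepG2 cells; signal reports phosphorylation of biotinylated GST-cJun 1-79 at Ser73 with 10 µM ATP; % is set by controls: 0 for no effect and ±100 for the full control effect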
In short: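 Inhibitors reduce antibody binding to phosphorylated biotin-cJun, lowering AlphaScreen luminescence. Lysates from HepG2 cells pre-activated by IL-1beta plus TNF-alpha supplied JNK3; compounds were titrated.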

[9] = Confirmation and Secondary Assay for Modulators of Hemoglobin Beta Chain Splicing at IVS2 654 locus (AID 910; active = well fitted curve in the direction sought with a large enough effect; an effect the other way counts as inactive or inconclusive;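 note: per-well total GFP intensity by laser scanning cytometry after 2-day treatment; % of control where 0% means no effect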); conditions: HeLa EGFP-654 splicing reporter, GFP fluorescence, 48 h; series mostly up to 38.3 µM
In short: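 HeLa cells stably carrying EGFP interrupted by mutant beta-globin IVS2-654 intron (CMV-driven) were treated with compound for 2 days at 37C; corrected splicing was scored as total peak GFP intensity per well (488 nm excitation, 500-520 nm emission).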

[10] = biological target: Ubiquitin carboxyl-terminal hydrolase 1 (Homo sapiens) (UniProt O94782); assay: Inhibitors of USP1/UAF1: Pilot qHTS (AID 504865; active = well fitted curve in the direction sought with a large enough effect; an effect the other way counts as inactive or inconclusive;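 note: rhodamine fluorescence freed from ubiquitin-rhodamine substrate followed over time; top concentration of the series differs between compounds; % is set by controls: 0 for no effect and ±100 for the full control effect; nearly all actives have a fitted effect of over 35% in size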); conditions: purified USP1/UAF1, Ub-rhodamine cleavage fluorescence; series mostly up to 54.9 µM
Sequence of Ubiquitin carboxyl-terminal hydrolase 1 (Homo sapiens) (O94782 whole entry, looked up): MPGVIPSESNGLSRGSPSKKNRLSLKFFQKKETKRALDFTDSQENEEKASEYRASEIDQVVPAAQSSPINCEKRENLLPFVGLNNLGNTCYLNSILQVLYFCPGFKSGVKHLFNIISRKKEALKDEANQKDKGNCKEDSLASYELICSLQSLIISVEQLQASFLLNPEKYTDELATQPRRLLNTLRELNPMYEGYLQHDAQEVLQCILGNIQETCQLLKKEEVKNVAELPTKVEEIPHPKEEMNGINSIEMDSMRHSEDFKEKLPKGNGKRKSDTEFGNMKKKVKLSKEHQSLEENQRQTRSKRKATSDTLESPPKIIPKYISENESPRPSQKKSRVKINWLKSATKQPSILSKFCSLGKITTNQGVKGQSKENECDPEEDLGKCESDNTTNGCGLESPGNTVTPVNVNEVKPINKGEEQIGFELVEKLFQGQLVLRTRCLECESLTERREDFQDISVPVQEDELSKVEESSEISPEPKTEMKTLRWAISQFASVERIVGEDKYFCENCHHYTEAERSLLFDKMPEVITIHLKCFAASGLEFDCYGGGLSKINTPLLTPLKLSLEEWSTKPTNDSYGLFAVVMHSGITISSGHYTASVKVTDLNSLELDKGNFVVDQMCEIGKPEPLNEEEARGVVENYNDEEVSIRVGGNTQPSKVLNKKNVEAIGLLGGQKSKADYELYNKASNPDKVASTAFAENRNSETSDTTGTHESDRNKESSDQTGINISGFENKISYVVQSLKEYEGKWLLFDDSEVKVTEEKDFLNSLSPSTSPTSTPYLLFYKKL
In short: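 Enzyme-free wells gave the negative control, while test wells held 1nM USP1/UAF1 preincubated with compound for 15 min at room temperature. Ub-Rho at 150nM final started the reaction, and fluorescence at 480/540 nm was recorded kinetically.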

[11] = Primary qHTS for small molecule stabilizers of the endoplasmic reticulum resident proteome: Secreted ER Calcium Modulated Protein (SERCaMP) assay (AID 1508630; active = well fitted curve in the direction sought with a large enough effect; an effect the other way counts as inactive or inconclusive; note: % is set by controls: 0 for no effect and ±100 for the full control effect); conditions: SH-SY5Y GLuc-SERCaMP (Gaussia luciferase released on ER calcium loss) secretion, thapsigargin, luminescence; series mostly up to 38.4 µM
In short: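 GLuc-SERCaMP-expressing SH-SY5Y cells, pretreated 16 h with compound, are challenged with thapsigargin to empty ER calcium stores; after 4 h, coelenterazine is added directly to the medium and luminescence is imaged.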

[12] = biological target: 3',5'-cyclic-AMP phosphodiesterase 4B (Homo sapiens) (UniProt Q07343); assay: qHTS Assay for Inhibitors of PDE-IV (AID 607; active = well fitted activation curve with a large enough effect in the main read-out, with a control signal flat, not every such curve was filed as active; note: % of control where 0% means no effect); conditions: HEK293 ACTOne CNG channel cells, membrane potential fluorescence; series mostly up to 22.9 µM
Sequence of 3',5'-cyclic-AMP phosphodiesterase 4B (Homo sapiens) (Q07343 whole entry, looked up): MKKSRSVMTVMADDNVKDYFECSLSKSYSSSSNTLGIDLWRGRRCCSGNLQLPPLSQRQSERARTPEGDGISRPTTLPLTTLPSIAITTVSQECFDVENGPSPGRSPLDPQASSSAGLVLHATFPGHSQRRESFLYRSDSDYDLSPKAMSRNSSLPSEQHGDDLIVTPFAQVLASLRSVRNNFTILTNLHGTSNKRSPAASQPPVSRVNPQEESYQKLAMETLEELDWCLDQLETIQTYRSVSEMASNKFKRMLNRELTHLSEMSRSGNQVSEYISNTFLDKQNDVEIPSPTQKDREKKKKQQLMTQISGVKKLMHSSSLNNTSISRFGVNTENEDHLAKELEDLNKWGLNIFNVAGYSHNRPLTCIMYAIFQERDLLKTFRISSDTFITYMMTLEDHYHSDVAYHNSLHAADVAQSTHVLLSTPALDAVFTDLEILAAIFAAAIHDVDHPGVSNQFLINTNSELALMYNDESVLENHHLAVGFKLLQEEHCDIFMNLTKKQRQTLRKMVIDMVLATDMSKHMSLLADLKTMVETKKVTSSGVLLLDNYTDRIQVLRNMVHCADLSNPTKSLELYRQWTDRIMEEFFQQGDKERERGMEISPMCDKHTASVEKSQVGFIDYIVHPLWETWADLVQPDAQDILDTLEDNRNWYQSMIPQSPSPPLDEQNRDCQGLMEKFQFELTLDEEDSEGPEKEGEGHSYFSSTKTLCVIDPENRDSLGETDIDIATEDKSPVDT
In short: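 Live HEK293 cells with a modified cyclic nucleotide-gated (CNG) channel report intracellular cAMP via membrane-potential dye fluorescence (ex 535/em 590 nm). Endogenous PDE-IV was targeted. Compounds were tested at up to 22.9 uM final; RO 20-1724 100 uM served as control.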

[13] = biological target: Cytochrome P450 3A4 (Homo sapiens) (UniProt P08684); assay: qHTS Assay for Activators of Cytochrome P450 3A4 (AID 885; active = well fitted curve in the direction sought with a large enough effect; an effect the other way counts as inactive or inconclusive; note: nearly all actives have a fitted effect of over 65% in size); conditions: recombinant CYP3A4, Luciferin-PPXE luminescence, 60 min; series mostly up to 57.1 µM
Sequence of Cytochrome P450 3A4 (Homo sapiens) (P08684 whole entry, looked up): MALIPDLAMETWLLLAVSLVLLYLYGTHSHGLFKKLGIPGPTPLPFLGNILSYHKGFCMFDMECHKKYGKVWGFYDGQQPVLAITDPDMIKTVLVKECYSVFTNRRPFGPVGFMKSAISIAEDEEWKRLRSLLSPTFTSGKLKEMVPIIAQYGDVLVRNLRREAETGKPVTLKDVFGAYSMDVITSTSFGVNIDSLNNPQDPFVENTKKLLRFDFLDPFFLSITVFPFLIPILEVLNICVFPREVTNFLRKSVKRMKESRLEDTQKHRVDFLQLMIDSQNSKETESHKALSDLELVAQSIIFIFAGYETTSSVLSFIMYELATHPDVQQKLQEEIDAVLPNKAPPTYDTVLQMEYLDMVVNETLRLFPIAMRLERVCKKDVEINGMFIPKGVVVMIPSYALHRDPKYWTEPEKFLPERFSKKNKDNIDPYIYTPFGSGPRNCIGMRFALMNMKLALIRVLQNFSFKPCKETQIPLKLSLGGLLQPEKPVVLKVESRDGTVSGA
In short: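 Quantitative HTS format: compounds preincubated with 20nM human CYP3A4 and Luciferin-PPXE substrate at KM, reaction started by NADPH regeneration, stopped after 60 min, luciferase luminescence read 20 min later.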

[14] = Confirmation and Secondary Assay for Modulators of Hemoglobin Beta Chain Splicing at IVS2 705 locus (AID 930; active = well fitted curve in the direction sought with a large enough effect; an effect the other way counts as inactive or inconclusive;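 note: HeLa cells stably expressing the EGFP-705 splicing reporter; GFP fluorescence per well restored by corrected splicing of the IVS2-705 intron in EGFP; % of control where 0% means no effect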); conditions: HeLa EGFP-705 splicing reporter, GFP fluorescence, 48 h; series mostly up to 38.3 µM
In short: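 Secondary splice-site specificity test uses HeLa expressing CMV-driven EGFP interrupted by IVS2-705; cells were treated 2 days at 37C with 500 nM antisense PNA as positive control.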

[15] = biological target: Cytochrome P450 3A4 (Homo sapiens) (UniProt P08684); assay: qHTS Assay for Inhibitors and Substrates of Cytochrome P450 3A4 (AID 884; active = well fitted curve in the direction sought with a large enough effect; an effect the other way counts as inactive or inconclusive; note: potency is the fitted concentration of half-maximal effect; nearly all actives have a fitted effect of over 50% in size); conditions: recombinant CYP3A4, Luciferin-PPXE luminescence; series mostly up to 57.1 µM
In short: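 20 nM human CYP3A4 with 25 uM Luciferin-PPXE (at KM) in 200 mM KPO4, preincubated 10 min with compound; NADPH regeneration started a 60 min RT reaction. Luciferin detected by luminescence, normalized to 57 uM ketoconazole as full inhibition.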

[16] = biological target: Cytochrome P450 2C19 (Homo sapiens) (UniProt P33261); assay: qHTS Assay for Inhibitors and Substrates of Cytochrome P450 2C19 (AID 899; active = well fitted curve in the direction sought with a large enough effect; an effect the other way counts as inactive or inconclusive; note: potency is the fitted concentration of half-maximal effect; nearly all actives have a fitted effect of over 60% in size); conditions: recombinant CYP2C19, luciferin-H EGE luminescence; series mostly up to 57.1 µM
Sequence of Cytochrome P450 2C19 (Homo sapiens) (P33261 whole entry, looked up): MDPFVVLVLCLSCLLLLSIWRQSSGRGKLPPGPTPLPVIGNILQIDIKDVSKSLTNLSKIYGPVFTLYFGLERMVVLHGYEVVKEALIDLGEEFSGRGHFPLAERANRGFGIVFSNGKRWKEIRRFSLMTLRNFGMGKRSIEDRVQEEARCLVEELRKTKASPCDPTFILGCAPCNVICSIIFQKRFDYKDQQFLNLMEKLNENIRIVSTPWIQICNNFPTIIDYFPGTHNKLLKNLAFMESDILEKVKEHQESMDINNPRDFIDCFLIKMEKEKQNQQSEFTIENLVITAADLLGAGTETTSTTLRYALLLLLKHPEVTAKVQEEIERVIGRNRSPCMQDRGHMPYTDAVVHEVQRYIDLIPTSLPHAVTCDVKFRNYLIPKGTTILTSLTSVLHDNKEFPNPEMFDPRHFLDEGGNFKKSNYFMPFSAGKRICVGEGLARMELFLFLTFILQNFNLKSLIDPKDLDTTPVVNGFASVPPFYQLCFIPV
In short: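 In 50mM KPO4, the reaction held 5nM enzyme and KM-level (10uM) Luciferin-H EGE; it ran 60 min at 37C after NADPH regeneration and a 10 min compound preincubation. Luminescence values were scaled to 57uM ketoconazole as complete inhibition.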

[17] = qHTS Assay for Identification of Small Molecule Agonists for Hypoxia Response Element Signaling Pathway (AID 914; active = well fitted activation curve with a large enough effect in the signal ratio, with a control signal flat, not every such curve was filed as active; the % refers to the signal ratio; note: % of control where 0% means no effect); conditions: ME-180 (cervical carcinoma) HRE-bla reporter, beta-lactamase ratio, CoCl2, 17 h; activation: hits give high values
In short: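 qHTS titration; ME-180 HRE-bla cells; EC50 CoCl2 co-treatment, 17 h at 37 degrees Celsius; CCF4 dye, ex 405nm, em 460nm and 530nm; %Activity from ratio; AC50.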

[18] = biological target: Dual specificity protein kinase CLK4 (Homo sapiens) (UniProt Q9HAZ1); assay: qHTS Assay for Inhibitors of CDC-like Kinase 4 (ADP-FP Assay) (AID 1795; active = well fitted curve in the direction sought with a large enough effect; an effect the other way counts as inactive or inconclusive;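 note: recombinant human CLK4 phosphorylating RS repeat peptide at 1 µM ATP; % is set by controls: 0 for no effect and ±100 for the full control effect; nearly all actives have a fitted effect of over 60% in size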); conditions: Transcreener ADP fluorescence polarization; series mostly up to 50 µM
Sequence of Dual specificity protein kinase CLK4 (Homo sapiens) (Q9HAZ1 whole entry, looked up): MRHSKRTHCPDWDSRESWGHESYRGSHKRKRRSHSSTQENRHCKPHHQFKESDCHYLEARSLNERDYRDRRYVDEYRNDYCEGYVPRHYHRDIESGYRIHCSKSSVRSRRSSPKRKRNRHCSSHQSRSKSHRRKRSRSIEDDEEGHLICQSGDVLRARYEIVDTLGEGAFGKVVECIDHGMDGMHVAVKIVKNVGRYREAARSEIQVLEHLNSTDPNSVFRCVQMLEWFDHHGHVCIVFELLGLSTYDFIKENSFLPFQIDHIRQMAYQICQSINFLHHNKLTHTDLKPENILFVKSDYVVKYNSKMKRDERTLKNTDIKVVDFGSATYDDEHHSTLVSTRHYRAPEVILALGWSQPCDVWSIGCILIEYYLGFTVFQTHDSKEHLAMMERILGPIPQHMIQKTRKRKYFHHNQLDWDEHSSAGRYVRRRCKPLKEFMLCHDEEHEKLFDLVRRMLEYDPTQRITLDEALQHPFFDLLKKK
In short: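 Kinase activity was followed as ADP output, converted from fluorescence polarization with a calibration curve. Reactions ran one hour at low ATP (1 uM) with RS peptide substrate.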

SMILES | Potency [1] | activity change, negative = inhibition [2] [%] | Potency [3] | activity change, negative = inhibition [4] [%] | activity, negative = inhibition [5] [%] | Potency [6] [µM] | Potency [7] [µM] | Potency [8] | Potency [9] | Potency [10] | outcome [11] | Potency [12] | Potency [13] | outcome [14] | Potency [15] | Potency [16] | activation [17] [%] | Potency [18]
N#Cc1cccc(-c2nc(Nc3ccccc3)c3ccccc3n2)c1 | > 11.4 µM | 3.06 | 1.26 µM (active) | 15.5 | 8.9 | > 46 | > 46 | inactive | inactive | inactive | inactive | – | – | – | – | – | – | –
CN(C)C(=O)c1ccc(-c2nccc(NCc3cccnc3)n2)cc1 | > 11.4 µM | -3.36 | 15.8 µM (active) | 3.73 | 2.62 | > 46 | > 46 | inactive | inactive | inactive | inactive | inactive | inactive | inactive | – | – | – | –
Fc1ccc(Nc2nc(-c3ccoc3)nc3ccccc23)cc1 | 7.43 µM (active) | 11.4 | 0.316 µM (active) | -21.4 | 4.98 | > 46 | > 46 | inactive | – | inactive | inactive | – | inactive | – | 3.98 µM (active) | – | – | –
COc1ccc(CNc2ccnc(-c3ccccc3Cl)n2)c(OC)c1 | – | -21.2 | 5.01 µM (active) | -26 | -16.2 | > 46 | > 46 | inactive | – | – | inactive | inactive | – | – | 3.16 µM (active) | 1.26 µM (active) | -15.3 | inactive
N#Cc1cccc(-c2cc(NCc3cccnc3)ncn2)c1 | > 11.4 µM | 11.5 | 0.0398 µM (active) | 3.13 | -25.4 | > 46 | > 46 | inactive | – | inactive | inactive | inactive | – | – | 2.51 µM (active) | – | – | –
CN(C)c1ncc2ncc(=O)n(C)c2n1 | > 11.4 µM | -20.1 | 6.31 µM (active) | 0.153 | -5.5 | > 9.22 | > 46 | inactive | – | – | inactive | inactive | – | – | – | – | – | –
O=c1c(CCc2ccccc2)nc2cnc(N3CCOCC3)nc2n1Cc1ccc(F)cc1 | > 11.4 µM | -10.7 | 10 µM (active) | -2.42 | 17.6 | > 9.22 | > 46 | inactive | – | – | inactive | – | – | – | – | – | – | –
Cc1ccccc1-c1nccc(-n2ccnc2)n1 | > 11.4 µM | 5.77 | 0.0794 µM (active) | -8.66 | 12.8 | > 46 | > 46 | inactive | inactive | inactive | inactive | inactive | inactive | inactive | – | – | -1.43 | –
COCCn1c(=O)c(-c2ccc(F)cc2)nc2cncnc21 | > 11.4 µM | -7.99 | 0.501 µM (active) | 1.81 | 2.35 | > 9.22 | > 46 | inactive | – | – | inactive | inactive | inactive | – | – | – | 3.14 | –
